Values joined by “and” are separate entries in the source; they are usually repeats but may differ in a detail not shown here. Equal values may be shown once. Active and inactive are the calls of the source. Where a call stands in place of a potency, no number is given. Unless noted, the call rests on the fitted dose curve; in most records, active means well fitted curve in the direction sought with a large enough effect in the repeat runs; inconclusive means weak or mixed curves; inactive means no such curve, though single readings can be large; an effect the other way counts as inactive or inconclusive.
How the values were obtained:
[1] = qHTS assay for identifying genotoxic compounds that show differential cytotoxicity against isogenic chicken DT40 cell lines with known DNA damage response pathways - Rad54/Ku70 mutant cell line (AID 743015); further: nearly all actives have a fitted effect of over 60% in size; further: potency means the concentration at half of the fitted maximal effect
[2] = qHTS assay to identify small molecule antagonists of the androgen receptor (AR) signaling pathway - cell viability counter screen (AID 743033; further: nearly all actives have a fitted effect of over 45% in size; further: potency means the concentration at half of the fitted maximal effect)
[3] = qHTS assay to identify small molecule antagonists of the androgen receptor (AR) signaling pathway using the MDA cell line - cell viability counter screen (AID 743041; further: nearly all actives have a fitted effect of over 45% in size; further: potency means the concentration at half of the fitted maximal effect)
Outline: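 MDA-kb2 AR-luc human breast carcinoma cells (MMTV-luciferase, AR/GR responsive) were treated with compounds plus R1881 agonist for 16 h at 37 °C. Viability was read as CellTiter-Fluor fluorescence in the same wells as the reporter assay.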

[4] = qHTS assay to identify small molecule antagonists of the thyroid receptor (TR) signaling pathway - cell viability counter screen (AID 743064); further: nearly all actives have a fitted effect of over 50% in size; further: potency means the concentration at half of the fitted maximal effect
Outline: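 In-well cytotoxicity read by CellTiter-Fluor (30 min, 37 C) following 23.5 h exposure of GH3 cells bearing a TRE-luciferase sensor. Compounds were added alongside 1 nM (final) T3 to drive TR transactivation.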

[5] = qHTS assay to identify small molecule antagonists of the thyroid receptor (TR) signaling pathway (AID 743065); further: nearly all actives have a fitted effect of over 55% in size; further: potency means the concentration at half of the fitted maximal effect
Outline: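 GH3.TRE-Luc rat pituitary cells carrying two TR response elements driving luciferase were plated for 4 h, given compound plus 1 nM T3 (final), and incubated 23.5 h at 37 C. ONE-Glo luminescence measured reporter inhibition; CellTiter-Fluor fluorescence tracked cytotoxicity.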

[6] = test system: thyroid hormone receptor (rat, GH3 cells); assay: qHTS assay to identify small molecule agonists of the thyroid receptor (TR) signaling pathway (AID 743066; calls by dose curve)
[7] = qHTS assay to identify small molecule antagonists of the estrogen receptor alpha (ER-alpha) signaling pathway - cell viability counter screen (AID 743074; calls by dose curve; further: nearly all actives have a fitted effect of over 45% in size; further: potency means the concentration at half of the fitted maximal effect)
[8] = molecular target: Estrogen receptor (Homo sapiens) (UniProt P03372); assay: qHTS assay to identify small molecule agonists of the estrogen receptor alpha (ER-alpha) signaling pathway (AID 743075; calls by dose curve; further: potency means the concentration at half of the fitted maximal effect)
Estrogen receptor (Homo sapiens), sequence (P03372 whole entry, looked up): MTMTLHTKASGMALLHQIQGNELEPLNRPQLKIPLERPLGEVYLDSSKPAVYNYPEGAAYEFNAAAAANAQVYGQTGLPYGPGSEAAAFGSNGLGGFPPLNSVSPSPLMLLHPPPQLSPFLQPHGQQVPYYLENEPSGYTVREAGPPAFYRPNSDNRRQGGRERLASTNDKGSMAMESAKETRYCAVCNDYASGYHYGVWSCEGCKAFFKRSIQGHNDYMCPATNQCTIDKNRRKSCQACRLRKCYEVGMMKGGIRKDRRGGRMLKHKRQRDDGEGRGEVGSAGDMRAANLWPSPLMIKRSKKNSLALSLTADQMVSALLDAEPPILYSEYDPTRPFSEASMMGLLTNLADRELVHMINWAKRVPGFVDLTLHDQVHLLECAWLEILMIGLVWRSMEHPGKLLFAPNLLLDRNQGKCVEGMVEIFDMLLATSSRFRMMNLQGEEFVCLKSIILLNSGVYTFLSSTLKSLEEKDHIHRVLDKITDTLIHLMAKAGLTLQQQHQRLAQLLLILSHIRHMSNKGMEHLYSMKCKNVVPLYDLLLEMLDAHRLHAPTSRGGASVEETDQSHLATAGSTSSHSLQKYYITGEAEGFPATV

[9] = molecular target: Estrogen receptor (Homo sapiens) (UniProt P03372); assay: qHTS assay to identify small molecule agonists of the estrogen receptor alpha (ER-alpha) signaling pathway using the BG1 cell line (AID 743079); settings: BG1Luc4E2 cells, ERE-luciferase agonist, 22 h; activation: at 70.3 µM (top of the series); further: nearly all actives have a fitted effect of over 20% in size; further: potency means the concentration at half of the fitted maximal effect
[10] = qHTS assay to identify small molecule antagonists of the estrogen receptor alpha (ER-alpha) signaling pathway using the BG1 cell line (AID 743080; calls by dose curve;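 further: BG1 cells stimulated with 17beta-estradiol alongside compound; nearly all actives have a fitted effect of over 25% in size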; further: potency means the concentration at half of the fitted maximal effect)
Outline: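 Readout is ONE-Glo luminescence, taken 30 min at room temperature after reagent addition, preceded by a CellTiter-Fluor viability read; BG1-Luc-4E2 cells had received compound and 17beta-estradiol for 21.5 h at 37 C.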

[11] = qHTS assay to identify small molecule antagonists of the estrogen receptor alpha (ER-alpha) signaling pathway using the BG1 cell line - cell viability counter screen (AID 743081);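 further: compound given together with 17beta-estradiol as the ER stimulus; nearly all actives have a fitted effect of over 45% in size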
Aromatase (Homo sapiens) = Aromatase (Homo sapiens) (UniProt P11511); assay: qHTS assay to identify aromatase inhibitors (AID 743083); further: nearly all actives have a fitted effect of over 55% in size; further: potency means the concentration at half of the fitted maximal effect
Aromatase (Homo sapiens), sequence (P11511 whole entry, looked up): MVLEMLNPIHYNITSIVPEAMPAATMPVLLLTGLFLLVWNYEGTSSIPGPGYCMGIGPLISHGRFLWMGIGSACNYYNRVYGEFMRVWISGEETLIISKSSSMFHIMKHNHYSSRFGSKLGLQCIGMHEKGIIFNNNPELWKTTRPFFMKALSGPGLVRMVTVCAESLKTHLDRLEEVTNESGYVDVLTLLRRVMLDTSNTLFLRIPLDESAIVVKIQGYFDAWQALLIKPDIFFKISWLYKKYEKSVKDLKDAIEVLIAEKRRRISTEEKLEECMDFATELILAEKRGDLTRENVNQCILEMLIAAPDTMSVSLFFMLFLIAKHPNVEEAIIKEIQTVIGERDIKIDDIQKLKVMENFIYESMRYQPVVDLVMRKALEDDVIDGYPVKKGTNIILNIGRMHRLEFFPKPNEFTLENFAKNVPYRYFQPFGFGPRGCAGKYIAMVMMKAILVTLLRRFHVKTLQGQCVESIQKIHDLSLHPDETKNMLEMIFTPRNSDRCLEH

[12] = molecular target: Estrogen receptor (Homo sapiens) (UniProt P03372); assay: qHTS assay to identify small molecule antagonists of the estrogen receptor alpha (ER-alpha) signaling pathway (AID 743069; active means well fitted curve in the direction sought with a large enough effect in the signal ratio in the repeat runs, not every such curve was filed as active; inconclusive means weak or mixed curves, or effect the other way; inactive means no such curve, though single readings can be large or run the other way; the % refers to the signal ratio; further: potency means the concentration at half of the fitted maximal effect)
Outline: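 HEK293 cells stably carrying an ER-alpha-UAS-bla beta-lactamase reporter were pre-cultured overnight in 2% charcoal-stripped FBS medium. Test compounds in DMSO were added together with 17beta-estradiol for 18 hr at 37C. Read-out was fluorescence after 2 hr with LiveBLAzer B/G FRET substrate at room temperature.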

[13] = qHTS assay for identifying genotoxic compounds that show differential cytotoxicity against isogenic chicken DT40 cell lines with known DNA damage response pathways - wild type cell line (AID 743012); further: nearly all actives have a fitted effect of over 60% in size; further: potency means the concentration at half of the fitted maximal effect
Outline: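 Parental DNA repair-proficient DT40 cells, 300 per well, were pre-incubated ~0.5 h at 37 C/5% CO2, pin-dosed with compounds in DMSO, then incubated 40 h. Viability was read as CellTiter-Glo luminescence after 30 min at room temperature.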

[14] = qHTS assay for identifying genotoxic compounds that show differential cytotoxicity against isogenic chicken DT40 cell lines with known DNA damage response pathways - Rev3 mutant cell line (AID 743014); further: nearly all actives have a fitted effect of over 55% in size; further: potency means the concentration at half of the fitted maximal effect
[15] = molecular target: Androgen receptor (Homo sapiens) (UniProt P10275); assay: qHTS assay to identify small molecule agonists of the androgen receptor (AR) signaling pathway using the MDA cell line (AID 743040; further: nearly all actives have a fitted effect of over 20% in size)
Androgen receptor (Homo sapiens), sequence (P10275 whole entry, looked up): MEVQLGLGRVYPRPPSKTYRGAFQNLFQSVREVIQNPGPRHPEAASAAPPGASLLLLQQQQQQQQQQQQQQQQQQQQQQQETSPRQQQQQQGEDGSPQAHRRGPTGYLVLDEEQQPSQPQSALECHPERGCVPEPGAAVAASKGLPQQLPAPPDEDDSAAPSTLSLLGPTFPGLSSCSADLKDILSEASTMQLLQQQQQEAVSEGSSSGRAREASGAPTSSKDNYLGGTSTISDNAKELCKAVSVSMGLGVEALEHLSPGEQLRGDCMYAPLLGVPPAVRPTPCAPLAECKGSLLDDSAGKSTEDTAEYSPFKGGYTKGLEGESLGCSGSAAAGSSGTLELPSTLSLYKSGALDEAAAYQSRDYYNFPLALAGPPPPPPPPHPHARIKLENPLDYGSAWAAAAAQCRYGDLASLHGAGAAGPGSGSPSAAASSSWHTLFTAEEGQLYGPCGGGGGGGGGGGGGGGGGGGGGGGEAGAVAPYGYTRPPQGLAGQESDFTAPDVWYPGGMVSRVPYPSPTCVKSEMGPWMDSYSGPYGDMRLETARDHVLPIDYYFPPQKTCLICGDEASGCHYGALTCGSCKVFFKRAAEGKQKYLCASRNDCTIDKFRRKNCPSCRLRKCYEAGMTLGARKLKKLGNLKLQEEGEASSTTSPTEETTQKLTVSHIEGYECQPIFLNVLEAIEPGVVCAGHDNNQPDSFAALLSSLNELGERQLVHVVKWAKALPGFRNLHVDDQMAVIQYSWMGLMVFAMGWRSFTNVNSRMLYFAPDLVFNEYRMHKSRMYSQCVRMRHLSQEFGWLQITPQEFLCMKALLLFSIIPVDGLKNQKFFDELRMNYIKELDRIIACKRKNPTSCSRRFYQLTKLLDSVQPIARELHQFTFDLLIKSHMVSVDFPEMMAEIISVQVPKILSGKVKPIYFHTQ
Outline: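 MDA-kb2 breast carcinoma cells stably carrying an MMTV-driven luciferase reporter (AR- and GR-responsive) were seeded and held 5 h at 37C, 0% CO2, then exposed to compounds in DMSO for 16 h. Luminescence was read 30 min after ONE-Glo addition.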

[16] = molecular target: Androgen receptor (Homo sapiens) (UniProt P10275); assay: qHTS assay to identify small molecule antagonists of the androgen receptor (AR) signaling pathway using the MDA cell line (AID 743042; further: nearly all actives have a fitted effect of over 55% in size; further: potency means the concentration at half of the fitted maximal effect)
Outline: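 MDA-kb2 cells (human breast carcinoma, stably carrying an MMTV-luciferase reporter responsive to AR and GR) were plated at 3,000 cells/well and preincubated 5 hr at 37C, then given compound plus R1881 agonist for 16 h. ONE-Glo luminescence was read.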

Structure (SMILES)	Potency [1]	Potency [2]	Potency [3]	Potency [4]	Potency [5]	Potency [6]	Potency [7]	Potency [8]	Potency [9]	Potency [10]	Potency [11]	Potency (Aromatase (Homo sapiens))	Potency [12]	Potency [13]	Potency [14]	outcome [15]	Potency [16]
CNC(=O)Oc1cc(C)cc(C(C)C)c1	inactive	inactive	inactive	inactive	inactive	inactive	inactive	inactive	inactive	inactive	inactive	inactive	–	–	–	–	–
CCC(C)c1cccc(C(C)CC)c1O (centres undefined)	–	inactive	inactive	–	61.1 µM (active)	inactive	inactive	inactive	inactive	inactive	inactive	–	inactive	–	–	–	–
O=S1(=O)OCC2C(CO1)C1(Cl)C(Cl)=C(Cl)C2(Cl)C1(Cl)Cl (centres undefined)	27.3 µM (active)	–	–	54.5 µM (active)	48.6 µM (active)	–	–	inactive	inactive	–	inactive	54.5 µM (active)	inactive	24.3 µM (active)	10.9 µM (active)	–	–
CCCCON=O	inactive	inactive	inactive	inactive	inactive	inactive	inactive	–	–	–	inactive	inactive	–	inactive	–	–	–
CCN(CC)C(=S)S	5.31 µM (active) and 5.42 µM (active) and 486 nM (active)	–	–	1.19 µM (active)	–	inactive	inactive	inactive	inactive	–	inactive	–	inactive	2.66 µM (active) and 5.42 µM (active) and 433 nM (active)	–	–	–
CCCCN(CCCC)C(=S)S	–	inactive	–	inactive	inactive	inactive	inactive	inactive	inactive	inactive	inactive	inactive	inactive	–	inactive	–	–
CCCCC(CC)COC(=O)OOC(C)(C)C (centres undefined)	inactive	inactive	inactive	inactive	inactive	inactive	inactive	–	–	–	inactive	inactive	–	–	inactive	–	–
Oc1cc(Cl)c(Cl)c(Cl)c1Cl	–	53.7 µM (active)	–	29.9 µM (active)	15 µM (active)	inactive	–	inactive	–	–	inactive	–	–	–	–	inactive	59.7 µM (active)
CCN1CCC2(CC1)COc1cc3c(cc12)N(C(=O)c1ccc(-c2ccc(-c4nnc(C)o4)cc2C)cc1)CC3	1 µM (active)	6.38 µM (active)	–	14.2 µM (active)	2.52 µM (active)	–	50.7 µM (active)	inactive	–	–	–	28.3 µM (active)	–	–	1.42 µM (active)	inactive	63.3 µM (active)
CCc1cccc(C)c1N(C(=O)CCl)[C@@H](C)COC	30.6 µM (active)	inactive	inactive	inactive	–	–	inactive	–	–	–	inactive	–	–	–	–	–	–
Brc1ccc(Oc2ccc(Br)cc2Br)c(Br)c1	inactive	inactive	inactive	–	–	inactive	inactive	inactive	19.4 µM (active)	–	inactive	inactive	–	inactive	–	–	–
N#Cc1c[nH]cc1-c1cccc2c1OC(F)(F)O2	13.7 µM (active)	–	–	27.3 µM (active)	12.2 µM (active)	–	inactive	17.4 µM [inconclusive] (active)	inactive	48.6 µM (active)	inactive	27.3 µM (active)	13.8 µM [inhibitor] (active)	13.7 µM (active)	8.63 µM (active)	–	–
[C-]1=CC=CC1.[Cl][Zr+2][Cl].c1cc[cH-]c1	inactive	inactive	inactive	inactive	inactive	inactive	inactive	–	–	–	inactive	–	–	–	inactive	–	–
C#CCC1=C(C)C(OC(=O)C2C(C=C(C)C)C2(C)C)CC1=O (centres undefined)	30.4 µM (active)	–	inactive	–	60.7 µM (active)	–	inactive	–	–	–	inactive	–	–	19.2 µM (active)	30.4 µM (active)	–	–
C=CCBr	inactive	inactive	inactive	inactive	inactive	inactive	inactive	inactive	inactive	inactive	inactive	inactive	inactive	–	inactive	–	–
Cc1ccccc1OP(=O)(Oc1ccccc1C)Oc1ccccc1C	30.8 µM (active)	inactive	inactive	54.7 µM (active)	54.7 µM (active)	–	–	inactive	3.87 µM (active)	inactive	inactive	–	–	–	54.7 µM (active)	inactive	inactive
O=S(=O)(O)F	inactive	inactive	inactive	inactive	inactive	inactive	–	inactive	inactive	inactive	inactive	inactive	inactive	–	inactive	–	–
CCOP(=S)(NC(C)C)Oc1ccccc1C(=O)OC(C)C (centres undefined)	17.2 µM (active)	–	61.1 µM (active)	–	54.5 µM (active)	inactive	–	inactive	inactive	–	inactive	38.6 µM (active)	inactive	–	13.7 µM (active)	–	–
